Consider eight molecules from PubChem BioAssay (NCI).

Compounds without any hit were thinned out: in the full panel of roughly 83,000, 20% have a hit.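 How to read the values: 0–100, growth inhibition (40 = 60% inhibited); 0, no net growth; -100 to 0, cell death (-40 = 40% of starting cells died; -100 = all dead).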 Unmarked numbers belong to inactive results. Activity calls are given as the source filed them. How the source made its calls: active means growth percent below 10; inactive means the rest.

What all share (assay): NCI-60 one-dose screen, 48 h (100 = growth as untreated, 0 = no growth, -100 = all killed)
One assay has as its system DU-145 prostate. The settings on record: 10 µM unless noted.
A further assay deals with K-562 leukemia. As to conditions: 10 µM unless noted.
For a further assay, the system named is MALME-3M melanoma. The settings on record: 10 µM unless noted.
In the next assay the test system is MDA-MB-231 breast. As to conditions: 10 µM unless noted.
The test system of another assay is RXF 393 renal. As to conditions: 10 µM unless noted.
For a further assay, the system named is SF-268 CNS. The settings on record: 10 µM unless noted.
A further assay concerns SF-295 CNS. The settings on record: 10 µM unless noted.
A further assay has as its system SF-539 CNS. As to conditions: 10 µM unless noted.
Another assay relates to UACC-257 melanoma. As to conditions: 10 µM unless noted.
Another assay has as its system M14 melanoma. The settings on record: 10 µM unless noted.
In another assay the test system is HCT-15 colon. The settings on record: 10 µM unless noted.
The subject of another assay is HT29 colon. As to conditions: 10 µM unless noted.
The next assay relates to SNB-75 CNS. The settings on record: 10 µM unless noted.
Another assay relates to U251 CNS. The settings on record: 10 µM unless noted.
The subject of another assay is PC-3 prostate. The settings on record: 10 µM unless noted.
A further assay concerns SK-MEL-5 melanoma. The settings on record: 10 µM unless noted.
The next assay concerns UACC-62 melanoma. As to conditions: 10 µM unless noted.
In the next assay the test system is LOX IMVI melanoma. The settings on record: 10 µM.
A further assay has as its system SK-MEL-28 melanoma. The settings on record: 10 µM unless noted.

Turning to `CCCCCCCCc1ccc(S(=O)(=O)Nc2ccc(CC)cc2C(=O)O)cc1`, the growth was 105% in the assay with DU-145 prostate; 83% with K-562 leukemia; 98.2% in the assay on MALME-3M melanoma; 102% in the assay with MDA-MB-231 breast; 109% with RXF 393 renal; 97.4% with SF-268 CNS. Also, the growth in the assay on SF-295 CNS was 81.2%; with SF-539 CNS, 101%; in the assay on UACC-257 melanoma it was 91.1%; in the assay with M14 melanoma, 99.1%; in the assay with HCT-15 colon, 85.7%; in the assay with HT29 colon, 124%. Further, the growth in the assay with SNB-75 CNS was 106%; in the assay on U251 CNS it was 92.9%; with PC-3 prostate it was 89.7%; in the assay with SK-MEL-5 melanoma, 80.3%; in the assay on UACC-62 melanoma it was 81.3%; in the assay on LOX IMVI melanoma, 99.9%. In addition, the growth in the assay on SK-MEL-28 melanoma was 104%.

As for `Cc1ccc(NC(=O)[C@]23CCC(C)(C)CC2C2=CCC4[C@@]5(C)C[C@@H](O)[C@H](O)[C@@](C)(CO)C5CC[C@@]4(C)[C@]2(C)CC3)cc1` (some centres not stated), the growth in the assay with DU-145 prostate was 45.6%; with K-562 leukemia, 11.6%; with MALME-3M melanoma, 49.5%; in the assay on MDA-MB-231 breast it was -8.63% (active); in the assay with RXF 393 renal, -38.6% (active); in the assay with SF-268 CNS, 48.5%. Besides, the growth in the assay with SF-295 CNS was 21.8%; in the assay with SF-539 CNS, 28.1%; in the assay with UACC-257 melanoma it was 39.8%; in the assay on M14 melanoma, 38.3%; with HCT-15 colon it was 11.7%; with HT29 colon, -50% (active). Further, the growth was 74.4% in the assay with SNB-75 CNS; 26.8% with U251 CNS; 5.82% (active) in the assay on PC-3 prostate; -83.2% (active) in the assay on SK-MEL-5 melanoma; 34.3% in the assay with UACC-62 melanoma; -6.45% (active) in the assay with LOX IMVI melanoma. For the same molecule, the growth with SK-MEL-28 melanoma was 47.9%.

Turning to `CC(=O)OC[C@@]1(C)C2CC[C@]3(C)C(CC=C4C5CC(C)(C)CC[C@]5(C(=O)Nc5ccc(C)cc5)CC[C@]43C)[C@@]2(C)C[C@@H](OC(C)=O)[C@@H]1OC(C)=O` (some centres not stated), the growth in the assay on DU-145 prostate is 49%; with K-562 leukemia, 21.6%; in the assay with MALME-3M melanoma, 60.6%; in the assay with MDA-MB-231 breast, 66.1%; in the assay on RXF 393 renal it was 82.2%; with SF-268 CNS, 57.4%. Besides, the growth in the assay on SF-295 CNS was 31.2%; in the assay on SF-539 CNS, 43.1%; with UACC-257 melanoma, 23.9%; with M14 melanoma it was 51.9%; in the assay with HCT-15 colon, 35.1%; with HT29 colon, 30.6%. Further, the growth in the assay with SNB-75 CNS is 57%; in the assay with U251 CNS, 40.7%; with PC-3 prostate, 34.3%; in the assay on SK-MEL-5 melanoma, 7.75% (active); in the assay with UACC-62 melanoma, 48.2%; with LOX IMVI melanoma, 12.5%. In addition, the growth with SK-MEL-28 melanoma was 77.1%.

Take `COc1ccc(C2(SCCNCc3cc(N(C)C)ccn3)c3ccccc3C=Cc3ccccc32)cc1`: the growth with DU-145 prostate is 18.1%; in the assay on K-562 leukemia, 2.08% (active); in the assay with MALME-3M melanoma it was -1.5% (active); with MDA-MB-231 breast it was -29.2% (active); in the assay with RXF 393 renal, 8.16% (active); in the assay on SF-268 CNS, 28.2%. The growth in the assay on SF-295 CNS is 1.44% (active); with SF-539 CNS it was -67.7% (active); with UACC-257 melanoma, 41.1%; in the assay with M14 melanoma, -44.7% (active); in the assay with HCT-15 colon it was 2.66% (active); with HT29 colon it was -43% (active). The growth was 9.76% (active) in the assay on SNB-75 CNS; 0.439% (active) in the assay with U251 CNS; 13.8% in the assay with PC-3 prostate; -20.3% (active) in the assay on SK-MEL-5 melanoma; 38% in the assay with UACC-62 melanoma; 2.34% (active) in the assay on LOX IMVI melanoma. In addition, the growth in the assay with SK-MEL-28 melanoma is 29.9%.

As to `CCOC(=O)C1=C(N)N(c2ccccc2)C2=C(C(=O)CC(C)(C)C2)C1c1ccc(N2CCOCC2)cc1` (configuration not stated), the growth is 111% in the assay with DU-145 prostate; 96.9% in the assay on K-562 leukemia; 112% in the assay with MALME-3M melanoma; 104% in the assay with MDA-MB-231 breast; 91.2% with RXF 393 renal; 97.4% in the assay with SF-268 CNS. Further, the growth in the assay with SF-295 CNS is 98.9%; in the assay on SF-539 CNS, 93%; with UACC-257 melanoma it was 109%; in the assay on M14 melanoma, 101%; with HCT-15 colon, 97.8%; with HT29 colon, 112%. The growth with SNB-75 CNS is 91.4%; in the assay on U251 CNS, 98.7%; with PC-3 prostate it was 94.6%; in the assay on SK-MEL-5 melanoma, 98.7%; with UACC-62 melanoma, 83%; in the assay with LOX IMVI melanoma it was 93.2%. The growth in the assay on SK-MEL-28 melanoma was 107%.

For `Cc1cc(=O)oc2cc(OCCCOc3ccc(/C=C/C(=O)Nc4ccccc4N)cc3)ccc12`, the growth in the assay on DU-145 prostate was 33.1%; with K-562 leukemia, 18.2%; with MALME-3M melanoma, 42%; in the assay with MDA-MB-231 breast, -2.67% (active); in the assay with RXF 393 renal, 49.5%; in the assay on SF-268 CNS, 21.9%. Moreover, the growth in the assay with SF-295 CNS is 27.4%; with SF-539 CNS, 1.75% (active); with UACC-257 melanoma, 38.2%; in the assay on M14 melanoma, 41.8%; in the assay with HCT-15 colon, 38%; in the assay with HT29 colon, 37.4%. Also, the growth is 36.2% with SNB-75 CNS; 32.2% with U251 CNS; 32% in the assay on PC-3 prostate; -91.2% (active) in the assay with SK-MEL-5 melanoma; 21% in the assay on UACC-62 melanoma; -76.5% (active) with LOX IMVI melanoma. The growth in the assay with SK-MEL-28 melanoma is 32%.

As for `COc1cc(/C=C2\C(=N)N=C(SCc3nc4ccccc4[nH]3)NC2=O)ccc1O`, the growth in the assay with DU-145 prostate is 108%; with K-562 leukemia, 103%; with MALME-3M melanoma, 91.1%; with MDA-MB-231 breast, 86.4%; in the assay on RXF 393 renal, 113%; in the assay on SF-268 CNS, 111%. The growth in the assay on SF-295 CNS was 101%; in the assay on SF-539 CNS, 99.2%; with UACC-257 melanoma it was 105%; with M14 melanoma, 95.4%; in the assay on HCT-15 colon, 96.3%; in the assay on HT29 colon, 110%. Further, the growth in the assay on SNB-75 CNS is 102%; in the assay on U251 CNS it was 105%; with PC-3 prostate, 94.2%; in the assay on SK-MEL-5 melanoma it was 98.5%; with UACC-62 melanoma, 89%; in the assay on LOX IMVI melanoma, 88%. Also, the growth in the assay with SK-MEL-28 melanoma was 110%.

As for `CC(=O)OC[C@@]1(C)C2CC[C@]3(C)C(CC=C4C5CC(C)(C)CC[C@]5(C(=O)Nc5ccc(Br)cc5)CC[C@]43C)[C@@]2(C)C[C@@H](OC(C)=O)[C@@H]1OC(C)=O` (some centres not stated), the growth in the assay with DU-145 prostate was 49%; in the assay with K-562 leukemia, 19.2%; with MALME-3M melanoma it was 55.9%; in the assay on MDA-MB-231 breast, 62.3%; with RXF 393 renal, 72.8%; in the assay on SF-268 CNS, 66.1%. Further, the growth with SF-295 CNS is 26.8%; in the assay with SF-539 CNS, 38.7%; with UACC-257 melanoma it was 20%; in the assay with M14 melanoma, 52.6%; in the assay with HCT-15 colon it was 30.6%; with HT29 colon, 27%. Besides, the growth with SNB-75 CNS is 56.1%; in the assay on U251 CNS it was 38.5%; with PC-3 prostate it was 35.5%; in the assay on SK-MEL-5 melanoma, 8.44% (active); in the assay with UACC-62 melanoma, 44.1%; in the assay with LOX IMVI melanoma, 12.2%. In addition, the growth in the assay with SK-MEL-28 melanoma is 72.3%.
